The target of the experiment is AMP-activated protein kinase, AMPK (Homo sapiens) (UniProt P54646+O43741+P54619+Q9UGJ0+Q9Y478+Q13131+Q9UGI9). As to the kind of experiment: AMP-dependent Kinase enzyme assay. An in vitro enzyme assay that detects ADP turnover that is directly proportional to AMPK activity. This uses naive AMPK that is activated during the assay with MK-8722. The format is functional. Also noted: scale not given: direction of the effect not stated beside the values. To be noted: 30 µM.
For `COC(=O)CC1CCCCN1CC(=O)Nc1cc(F)ccc1F` (centres undefined), the Percent Effect was 7.24%.

Take `CC(C)C(NC(=O)C1CCCC1)c1cc(O)nc(-c2cccnc2)n1` (centres undefined): the Percent Effect was 0.00151%.

On to `O=C(COc1ccc(Cl)cc1)NCc1nncn1C1CC1`, for which the Percent Effect is -8.68%.

As to `CN(C)CCN(Cc1ccc(F)cc1)C(=O)c1ccn(C)c(=O)c1`, the Percent Effect turned out to be 9.83%.

For `O=C1CN(Cc2cn(C3CCN(C4CSCCSC4)CC3)nn2)CCN1`, the Percent Effect is -9.53%.

In the case of `COc1nc2c(cc1C(=O)NC(C)Cc1cnccn1)CCC2` (centres undefined), the Percent Effect was -1.98%.

In the case of `CCn1cnnc1CN(C)C(=O)c1cc(COc2cccc(F)c2)[nH]n1`, the Percent Effect is -0.905%.

In the case of `O=C(NCC(O)c1ccc(F)cc1)C1CCN(C2CCCCC2)CC1` (centres undefined), the Percent Effect is -8.77%.

On to `Cc1ccc(OCC2CCCN(c3cc(C(N)=O)ccn3)C2)cc1` (centres undefined), for which the Percent Effect was 2.7%.

In the case of `COc1nc(C)ccc1CNC(=O)NC(c1ncc(C)s1)C1CC1` (centres undefined), the Percent Effect was -2.14%.

Consider `Nc1ccc(C(=O)N2CCC(Oc3cccc(C(F)(F)F)c3)CC2)cn1`, for which the Percent Effect is 6.7%.

`CN(C)C(=O)CN1CCN(c2cc(N3CCCC3CO)ncn2)CC1` (centres undefined): the Percent Effect is -0.698%.

On to `COc1ccc(S(=O)(=O)NC(=O)C(C)OC)c(OC)c1` (centres undefined), for which the Percent Effect was -4.37%.

For `O=C(c1ccc(=O)[nH]c1)N1CCC(Oc2cccc(C(F)(F)F)c2)CC1`, the Percent Effect was -3.39%.

As to `Cc1cc(C)c2c(NCc3nncn3C3CCCCC3)ncnc2n1`, the Percent Effect is -0.11%.

As to `CC(NCc1cnc(N2CCOCC2)s1)c1ccc(Cl)s1` (centres undefined), the Percent Effect came to 9.15%.

For the compound `N[C@H]1CN(C(=O)c2ccc3[nH]c(=O)c(=O)[nH]c3c2)C[C@@H]1c1ccccc1`, the Percent Effect was determined as 3.24%.

For `COc1cc(N(C)Cc2cc(C(C)(C)C)n[nH]2)ncn1`, the Percent Effect is -15.7%.

As to `CN(CCc1cccs1)CCc1nccs1`, the Percent Effect was -4.34%.
